Screening data as filed in PubChem.
Sampled rows, rich in hits. Any-hit rate of the full collection: about 8.1%.
KB-V1 cytotox: qHTS assay for MDR1-selective chemotherapeutics: Primary screen using the drug-selected MDR subline cells KB-V1. KB-V1 MDR cells viability, CellTiter-Glo, 72 h. Potency, µM (top dose mostly 46.1 µM), usual class: cytotoxic. hit rate 3.4% among 400,000. AID 1347076, 2019; note: nearly all actives have a fitted effect of over 60% in size
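Readout: CellTiter-Glo luminescence, 10 min after addition. Cells: KB-V1 MDR subline, 72 h at 37 degrees C with compound. Analysis: corrected, normalized data fitted to concentration-effect curves.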
MCF10A rerep: A quantitative high throughput screen for small molecules that induce DNA re-replication in MCF 10a normal breast cells; Potency, µM (series often up to 46.1 µM), actives largely listed as activators; MCF 10A DNA re-replication, Hoechst nuclear intensity, 48 h; hit rate 2.9% among 350,000; note: nearly all actives have a fitted effect of over 50% in size
KB-3-1 cytotox: qHTS assay for MDR1-selective chemotherapeutics: Primary screen using the parental adenocarcinoma cell KB-3-1; Potency, µM (top dose mostly 46.1 µM), most hits filed as cytotoxic; AID 1347075, 2019; KB-3-1 viability, CellTiter-Glo ATP luminescence, 72 h; hit rate 1.4% among 400,000; note: nearly all actives have a fitted effect of over 60% in size
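Multi-concentration cytotoxicity screen in KB-3-1 cells grown in DMEM lacking phenol red with 10% FBS. After 72 h at 37 °C with compound, ATP-dependent luminescence was recorded.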
ELG1 DNA repair: qHTS screen for small molecules that inhibit ELG1-dependent DNA repair in human embryonic kidney (HEK293T) cells expressing luciferase-tagged ELG1; HEK293T ELG1-luciferase reporter, luminescence, 16 h; DNA damage induced by 5-fluorouridine; Potency, µM (top dose mostly 46.1 µM), usual class: inhibitors; AID 504467, 2011; hit rate 2.3% among 330,000; note: nearly all actives have a fitted effect of over 55% in size
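Step one: seed 2,000 cells per well. Step two: pin-transfer compound or DMSO alongside 5-fluorouridine. Step three: incubate 16 hr, 37 °C, 5% CO2. Step four: add ONE-Glo, wait 30 min, read luminescence.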
SW480 rerep: A quantitative high throughput screen for small molecules that induce DNA re-replication in SW480 colon adenocarcinoma cells. SW480 DNA re-replication, Hoechst DNA content imaging, 48 h. Potency, µM (titrated, usually from 46.1 µM), actives largely listed as activators. hit rate 1.8% among 340,000. AID 624297, 2012; note: nearly all actives have a fitted effect of over 55% in size
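Compounds, transferred as 23 nL by pin tool, were incubated with cells for 48 hr; DNA content per nucleus was then quantified by Hoechst staining and fluorescence plate imaging.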
Of the large screens only hits and unclear results are named; the others gave an inactive call; ! = a repeat was not active. Calls come from the whole dose curve; as a rule, active = well fitted curve in the direction sought with a large enough effect; inconclusive = small, poorly fitted or top-dose-only effect, or another doubt; inactive = no such curve, though single readings can be large; an effect the other way counts as inactive or inconclusive.

Cc1ccc(C)c(-n2ccnc2SCC(=O)c2c(N)n(C3CC3)c(=O)[nH]c2=O)c1	ELG1 DNA repair inconclusive, SW480 rerep 18.4µM
C=C(C)c1cccc(C(C)(C)NC(=O)N2CCC(C)CC2)c1	KB-V1 cytotox 18µM
CC(C)C(OC(=O)c1ccccc1)c1nccc2ccccc12 (configuration not stated)	ELG1 DNA repair inconclusive
O=C(N=Nc1c(O)n(Cc2ccccc2)c2ccccc12)c1cc2ccccc2cc1O	KB-V1 cytotox inconclusive, MCF10A rerep 10µM, KB-3-1 cytotox inconclusive, ELG1 DNA repair inconclusive, SW480 rerep inconclusive
COc1cc2c(cc1NC(=O)C1CCCO1)oc1ccccc12 (configuration not stated)	KB-V1 cytotox inconclusive, MCF10A rerep inconclusive, ELG1 DNA repair inconclusive
Cc1ccc(N2C(=O)c3ccccc3C2=O)cc1	ELG1 DNA repair inconclusive
CC1CCN(S(=O)(=O)c2ccc(C(=O)Nc3nnc(-c4ccncc4)o3)cc2)CC1	KB-V1 cytotox inconclusive, MCF10A rerep inconclusive, KB-3-1 cytotox inconclusive, ELG1 DNA repair inconclusive, SW480 rerep 16.4µM
CCCNC(=O)CNC(=O)c1ccccc1OCC(=O)Nc1ccc(Br)cc1	none (no result: MCF10A rerep, ELG1 DNA repair, SW480 rerep)
OC1Cc2ccccc2C1Nc1cccc(C(F)(F)F)c1 (configuration not stated)	KB-V1 cytotox inconclusive (no result: ELG1 DNA repair)
Cc1nc(C)n(CC(O)COc2ccc3ccccc3c2)n1 (configuration not stated)	KB-V1 cytotox 21µM
Cc1onc(-c2ccccc2)c1C(=O)Nc1ccccc1N1CCOCC1	KB-V1 cytotox 13µM
CCOC(=O)c1c(S(=O)(=O)N2CCC(C(=O)NCc3ccc(F)cc3)CC2)c(C)n(C)c1C	none (no result: MCF10A rerep, ELG1 DNA repair, SW480 rerep)
O=C1C(Cl)=C(Nc2cccc(O)c2)C(=O)N1Cc1ccccc1	MCF10A rerep inconclusive
COc1cc(-c2nnc(COc3ccc4ccccc4c3)o2)cc(OC)c1OC	KB-V1 cytotox 23µM, MCF10A rerep inconclusive, ELG1 DNA repair inconclusive
CCCC(=O)Nc1c2c(nn1-c1ccc(F)cc1)CS(=O)(=O)C2	none
CCn1c(=N)n(CC(=O)c2ccc(OC)c(OC)c2)c2ccccc21	KB-V1 cytotox 13µM
CCOc1ncccc1C(=O)OCC(=O)c1ccc(Cl)s1	ELG1 DNA repair inconclusive
COc1ccc(C(=O)c2ccc(N(C)C)cc2)c2ccccc12	KB-V1 cytotox 2.06µM, KB-3-1 cytotox 5.17µM, ELG1 DNA repair inconclusive
CCc1nnc(N/N=C/c2ccccc2F)n1N	MCF10A rerep 26µM, SW480 rerep inconclusive
COc1ccccc1OCc1cc(C(=O)N2CCN(C)C(c3ccccc3)C2)no1 (configuration not stated)	ELG1 DNA repair inconclusive
COc1ccc(C(=O)NCC(=O)N=Nc2c(O)n(Cc3ccccc3)c3ccccc23)cc1OC	ELG1 DNA repair inconclusive
CCOc1ccc2nc(NC(=O)c3ccc(OC)c(S(=O)(=O)N4CCOCC4)c3)sc2c1	ELG1 DNA repair 13µM
CCOC(=O)C1=C(CN2CCCCC2)NC(=O)NC1c1cc(C)ccc1C (configuration not stated)	KB-V1 cytotox 10.3µM!
Cc1ccc(C)c(C(=O)OCC(=O)Nc2cccc(S(=O)(=O)N3CCCCC3)c2)c1	KB-V1 cytotox inconclusive, KB-3-1 cytotox 15µM, SW480 rerep inconclusive
CN(Cc1nc2ccccc2c(=O)[nH]1)C(=O)c1cccc(S(=O)(=O)N2CCCC2)c1	KB-V1 cytotox inconclusive
CC(C)Oc1ccc(-c2nc(NCC3CCCO3)c3ccccc3n2)cc1 (configuration not stated)	MCF10A rerep inconclusive, ELG1 DNA repair inconclusive, SW480 rerep inconclusive
CN(CCNC(=O)C1CCN(c2ncnc3c2nc2n3CCCCC2)CC1)Cc1ccccc1	KB-V1 cytotox inconclusive, KB-3-1 cytotox inconclusive
O=C(O)C(CO)N=Cc1c(O)c2ccccc2oc1=O (configuration not stated)	SW480 rerep inconclusive
